The supplement of paper PMC10849652
The full data set covers some 7,900 targets. This sample favours those with a hit. About 0.6% of all pairs of compound and target were hits. Unmarked numbers belong to inactive results.

Legend:
Assay in all cases: log2 fold change, soluble protein after heating vs DMSO (PISA); higher = thermal stabilisation; K562 cells, 10 uM, 30 min; active = over 0.2 and 3.5 SD of the protein, either way, in both replicates (recomputed)
saracatinib = compound: CN1CCN(CCOc2cc(OC3CCOCC3)c3c(Nc4c(Cl)ccc5c4OCO5)ncnc3c2)CC1 [saracatinib]
Procedure, shortened: (§1)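 Values are thermal stability changes relative to control samples and are taken from duplicates. They are stated as log2 fold changes. Before quantification by TMTpro 16plex LC-MS/MS with equalised channel sums, K562 cells at 2×10^6 cells/mL were treated with 10 μM compound for 30 min, heated in aliquots for 3 min across 48°C-58°C, pooled, extracted in PBS with 0.5% NP-40 at 4°C, and centrifuged at 21,000xg for 90 min to give the soluble supernatant.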

sotrastaurin = compound: CN1CCN(c2nc(C3=C(c4c[nH]c5ccccc45)C(=O)NC3=O)c3ccccc3n2)CC1 [sotrastaurin]
Procedure, shortened: as §1

alvocidib = compound: CN1CC[C@H](c2c(O)cc(O)c3c(=O)cc(-c4ccccc4Cl)oc23)[C@H](O)C1 [alvocidib]
Procedure, shortened: as §1

Tubastatin A = compound: CN1CCc2c(c3ccccc3n2Cc2ccc(C(=O)NO)cc2)C1 [Tubastatin A]
Procedure, shortened: as §1

[1] = compound: CNC(=O)C1=CC=CC=C1NC2=NC(=NC=C2Cl)NC3=C(C=C(C=C3)N4CCOCC4)OC
Procedure, shortened: as §1

defactinib = compound: CNC(=O)c1ccc(Nc2ncc(C(F)(F)F)c(NCc3nccnc3N(C)S(C)(=O)=O)n2)cc1 [defactinib]
Procedure, shortened: as §1

rucaparib = compound: CNCc1ccc(-c2[nH]c3cc(F)cc4c3c2CCNC4=O)cc1 [rucaparib]
Procedure, shortened: as §1

[2] = compound: CNc1nc(-c2ccc3c(N)n[nH]c3c2)cc(N2C[C@@H](C(=O)NC3CCCCC3)CC[C@H]2C)n1
Procedure, shortened: as §1

encorafenib = compound: COC(=O)N[C@@H](C)CNc1nccc(-c2cn(C(C)C)nc2-c2cc(Cl)cc(NS(C)(=O)=O)c2F)n1 [encorafenib]
Procedure, shortened: as §1

[3] = compound: COC(=O)[C@H](CCSC)NC(=O)C1=C(C=C(C=C1)NC[C@H](CS)N)C2=CC=CC=C2
Procedure, shortened: as §1

[4] = compound: COC1=CC=C(C=C1)CN2C=CC3=C2C=C(C=C3)C(=O)NO
Procedure, shortened: as §1

filanesib = compound: CON(C)C(=O)N1N=C(c2cc(F)ccc2F)S[C@@]1(CCCN)c1ccccc1 [filanesib]
Procedure, shortened: as §1

zotarolimus = compound: CO[C@H]1C[C@@H]2CC[C@@H](C)[C@@](O)(O2)C(=O)C(=O)N2CCCC[C@H]2C(=O)O[C@H]([C@H](C)C[C@@H]2CC[C@H](n3cnnn3)[C@H](OC)C2)CC(=O)[C@H](C)/C=C(\C)[C@@H](O)[C@@H](OC)C(=O)[C@H](C)C[C@H](C)/C=C/C=C/C=C/1C [zotarolimus]
Procedure, shortened: as §1

idasanutlin = compound: COc1cc(C(=O)O)ccc1NC(=O)[C@@H]1N[C@@H](CC(C)(C)C)[C@](C#N)(c2ccc(Cl)cc2F)[C@H]1c1cccc(Cl)c1F [idasanutlin]
Procedure, shortened: as §1

alisertib = compound: COc1cc(Nc2ncc3c(n2)-c2ccc(Cl)cc2C(c2c(F)cccc2OC)=NC3)ccc1C(=O)O [alisertib]
Procedure, shortened: as §1

[5] = compound: COc1cc2nc(-c3cc(F)ccc3O)nc(N[C@@H]3CNC[C@H]3C(C)(C)O)c2cc1OC
Procedure, shortened: as §1

gefitinib = compound: COc1cc2ncnc(Nc3ccc(F)c(Cl)c3)c2cc1OCCCN1CCOCC1 [gefitinib]
Procedure, shortened: as §1

[6] = compound: COc1cccc2cc(-c3nc([C@H]4CC[C@H](C(=O)O)CC4)n4ncnc(N)c34)[nH]c12
Procedure, shortened: as §1

lapatinib = compound: CS(=O)(=O)CCNCc1ccc(-c2ccc3ncnc(Nc4ccc(OCc5cccc(F)c5)c(Cl)c4)c3c2)o1 [lapatinib]
Procedure, shortened: as §1

pictilisib = compound: CS(=O)(=O)N1CCN(Cc2cc3nc(-c4cccc5[nH]ncc45)nc(N4CCOCC4)c3s2)CC1 [pictilisib]
Procedure, shortened: as §1

Sequence of UniProt P54922 (P54922 whole entry, looked up): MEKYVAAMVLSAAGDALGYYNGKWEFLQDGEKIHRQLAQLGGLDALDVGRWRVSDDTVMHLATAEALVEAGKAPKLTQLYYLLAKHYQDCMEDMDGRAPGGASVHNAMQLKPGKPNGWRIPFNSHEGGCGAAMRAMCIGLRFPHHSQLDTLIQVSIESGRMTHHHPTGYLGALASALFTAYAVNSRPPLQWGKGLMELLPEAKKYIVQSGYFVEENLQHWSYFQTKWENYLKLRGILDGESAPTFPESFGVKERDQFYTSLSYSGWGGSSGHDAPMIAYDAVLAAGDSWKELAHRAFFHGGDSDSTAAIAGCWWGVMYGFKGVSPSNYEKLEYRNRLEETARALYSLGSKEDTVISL
Sequence of UniProt Q96F25 (Q96F25 whole entry, looked up): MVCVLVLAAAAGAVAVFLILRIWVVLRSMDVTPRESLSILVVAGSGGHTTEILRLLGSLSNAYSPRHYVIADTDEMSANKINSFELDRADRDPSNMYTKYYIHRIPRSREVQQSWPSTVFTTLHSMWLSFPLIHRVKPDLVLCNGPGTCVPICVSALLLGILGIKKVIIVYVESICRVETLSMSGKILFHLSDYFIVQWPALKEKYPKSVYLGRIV
Sequence of UniProt Q99758 (Q99758 whole entry, looked up): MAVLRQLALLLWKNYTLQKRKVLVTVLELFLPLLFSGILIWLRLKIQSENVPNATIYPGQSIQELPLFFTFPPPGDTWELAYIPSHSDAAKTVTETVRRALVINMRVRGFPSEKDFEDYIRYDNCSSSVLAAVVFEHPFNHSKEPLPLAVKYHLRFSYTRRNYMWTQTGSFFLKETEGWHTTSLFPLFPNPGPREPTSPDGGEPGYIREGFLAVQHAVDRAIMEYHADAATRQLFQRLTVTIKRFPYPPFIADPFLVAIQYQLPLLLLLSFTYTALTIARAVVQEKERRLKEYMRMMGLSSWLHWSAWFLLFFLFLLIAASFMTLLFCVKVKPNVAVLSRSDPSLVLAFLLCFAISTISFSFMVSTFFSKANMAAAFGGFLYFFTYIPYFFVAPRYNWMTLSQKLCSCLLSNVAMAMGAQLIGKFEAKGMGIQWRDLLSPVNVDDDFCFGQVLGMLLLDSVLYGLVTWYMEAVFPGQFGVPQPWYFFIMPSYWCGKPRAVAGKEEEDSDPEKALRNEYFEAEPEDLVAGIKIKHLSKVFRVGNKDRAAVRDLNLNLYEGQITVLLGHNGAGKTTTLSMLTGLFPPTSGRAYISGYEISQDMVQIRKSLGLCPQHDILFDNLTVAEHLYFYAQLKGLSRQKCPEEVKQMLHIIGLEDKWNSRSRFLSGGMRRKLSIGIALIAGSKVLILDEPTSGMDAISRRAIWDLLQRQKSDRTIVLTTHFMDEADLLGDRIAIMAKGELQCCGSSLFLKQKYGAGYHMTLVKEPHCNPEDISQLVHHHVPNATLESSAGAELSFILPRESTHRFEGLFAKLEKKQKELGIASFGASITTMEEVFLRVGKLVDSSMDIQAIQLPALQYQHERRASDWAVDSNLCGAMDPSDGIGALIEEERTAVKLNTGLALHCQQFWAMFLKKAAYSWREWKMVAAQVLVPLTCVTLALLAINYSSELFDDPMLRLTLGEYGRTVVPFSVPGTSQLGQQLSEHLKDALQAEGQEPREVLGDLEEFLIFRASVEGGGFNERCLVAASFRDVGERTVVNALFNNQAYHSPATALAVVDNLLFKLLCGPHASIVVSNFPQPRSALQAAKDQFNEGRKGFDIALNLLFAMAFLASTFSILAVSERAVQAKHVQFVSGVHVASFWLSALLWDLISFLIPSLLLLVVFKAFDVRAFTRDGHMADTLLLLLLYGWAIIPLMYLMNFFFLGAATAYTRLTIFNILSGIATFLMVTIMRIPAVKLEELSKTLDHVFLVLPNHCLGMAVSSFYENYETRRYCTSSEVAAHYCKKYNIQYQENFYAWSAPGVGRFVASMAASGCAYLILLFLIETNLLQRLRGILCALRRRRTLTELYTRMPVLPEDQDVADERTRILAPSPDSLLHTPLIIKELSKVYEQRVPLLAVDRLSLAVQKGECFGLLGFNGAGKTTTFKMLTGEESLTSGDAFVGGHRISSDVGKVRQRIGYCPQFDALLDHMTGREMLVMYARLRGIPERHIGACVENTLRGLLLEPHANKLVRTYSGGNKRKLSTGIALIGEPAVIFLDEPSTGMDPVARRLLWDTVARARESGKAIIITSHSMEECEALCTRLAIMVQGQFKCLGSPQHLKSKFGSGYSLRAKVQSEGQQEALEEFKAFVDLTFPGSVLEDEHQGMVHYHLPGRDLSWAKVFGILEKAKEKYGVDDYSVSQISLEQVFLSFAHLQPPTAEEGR
Sequence of UniProt Q9Y587 (Q9Y587 whole entry, looked up): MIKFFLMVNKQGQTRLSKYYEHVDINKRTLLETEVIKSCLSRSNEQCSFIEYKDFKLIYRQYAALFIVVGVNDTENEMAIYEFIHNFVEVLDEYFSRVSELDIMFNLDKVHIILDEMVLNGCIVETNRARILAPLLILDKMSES
Sequence of UniProt P05091 (P05091 whole entry, looked up): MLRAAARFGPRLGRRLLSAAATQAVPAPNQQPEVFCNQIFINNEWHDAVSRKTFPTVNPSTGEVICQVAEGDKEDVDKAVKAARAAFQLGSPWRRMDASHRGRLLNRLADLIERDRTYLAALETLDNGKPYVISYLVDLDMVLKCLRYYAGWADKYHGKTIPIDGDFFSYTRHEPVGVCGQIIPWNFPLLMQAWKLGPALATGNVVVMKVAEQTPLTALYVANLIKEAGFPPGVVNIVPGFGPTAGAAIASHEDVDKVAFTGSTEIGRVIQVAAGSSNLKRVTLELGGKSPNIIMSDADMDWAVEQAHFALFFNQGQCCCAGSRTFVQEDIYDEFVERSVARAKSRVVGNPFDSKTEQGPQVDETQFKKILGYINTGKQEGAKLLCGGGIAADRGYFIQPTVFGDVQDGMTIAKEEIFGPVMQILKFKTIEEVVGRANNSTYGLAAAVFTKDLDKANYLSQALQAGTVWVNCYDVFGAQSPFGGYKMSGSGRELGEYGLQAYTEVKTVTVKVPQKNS
Sequence of UniProt Q8NHH9 (Q8NHH9 whole entry, looked up): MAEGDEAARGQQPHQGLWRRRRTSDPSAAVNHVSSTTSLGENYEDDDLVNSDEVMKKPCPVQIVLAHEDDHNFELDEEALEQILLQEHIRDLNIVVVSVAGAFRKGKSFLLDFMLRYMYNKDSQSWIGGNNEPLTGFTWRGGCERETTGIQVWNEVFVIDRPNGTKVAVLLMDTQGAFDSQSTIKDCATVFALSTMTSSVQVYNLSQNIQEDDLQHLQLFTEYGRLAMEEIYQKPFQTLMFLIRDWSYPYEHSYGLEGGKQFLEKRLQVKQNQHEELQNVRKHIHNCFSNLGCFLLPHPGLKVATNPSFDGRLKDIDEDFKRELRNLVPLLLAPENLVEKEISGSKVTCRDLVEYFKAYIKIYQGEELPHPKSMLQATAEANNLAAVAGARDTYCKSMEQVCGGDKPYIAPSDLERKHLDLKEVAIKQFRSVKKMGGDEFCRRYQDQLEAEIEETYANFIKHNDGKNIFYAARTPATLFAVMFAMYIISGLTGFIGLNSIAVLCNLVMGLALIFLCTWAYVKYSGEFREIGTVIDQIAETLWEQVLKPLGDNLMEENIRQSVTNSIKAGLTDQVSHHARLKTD
Sequence of UniProt P17544 (P17544 whole entry, looked up): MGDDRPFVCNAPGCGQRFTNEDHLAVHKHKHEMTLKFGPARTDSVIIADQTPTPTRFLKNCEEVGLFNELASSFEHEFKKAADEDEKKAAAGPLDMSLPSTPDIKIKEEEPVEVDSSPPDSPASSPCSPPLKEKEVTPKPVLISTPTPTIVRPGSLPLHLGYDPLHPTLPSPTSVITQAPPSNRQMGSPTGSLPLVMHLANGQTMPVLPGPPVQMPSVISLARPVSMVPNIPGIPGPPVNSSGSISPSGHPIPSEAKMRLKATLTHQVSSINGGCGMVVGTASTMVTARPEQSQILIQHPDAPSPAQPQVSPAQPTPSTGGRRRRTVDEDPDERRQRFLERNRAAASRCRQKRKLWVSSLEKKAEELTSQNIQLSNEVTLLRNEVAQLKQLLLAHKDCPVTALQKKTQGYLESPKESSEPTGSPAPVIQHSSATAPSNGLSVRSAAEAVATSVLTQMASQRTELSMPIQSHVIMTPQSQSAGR
Sequence of UniProt Q96P47 (Q96P47 whole entry, looked up): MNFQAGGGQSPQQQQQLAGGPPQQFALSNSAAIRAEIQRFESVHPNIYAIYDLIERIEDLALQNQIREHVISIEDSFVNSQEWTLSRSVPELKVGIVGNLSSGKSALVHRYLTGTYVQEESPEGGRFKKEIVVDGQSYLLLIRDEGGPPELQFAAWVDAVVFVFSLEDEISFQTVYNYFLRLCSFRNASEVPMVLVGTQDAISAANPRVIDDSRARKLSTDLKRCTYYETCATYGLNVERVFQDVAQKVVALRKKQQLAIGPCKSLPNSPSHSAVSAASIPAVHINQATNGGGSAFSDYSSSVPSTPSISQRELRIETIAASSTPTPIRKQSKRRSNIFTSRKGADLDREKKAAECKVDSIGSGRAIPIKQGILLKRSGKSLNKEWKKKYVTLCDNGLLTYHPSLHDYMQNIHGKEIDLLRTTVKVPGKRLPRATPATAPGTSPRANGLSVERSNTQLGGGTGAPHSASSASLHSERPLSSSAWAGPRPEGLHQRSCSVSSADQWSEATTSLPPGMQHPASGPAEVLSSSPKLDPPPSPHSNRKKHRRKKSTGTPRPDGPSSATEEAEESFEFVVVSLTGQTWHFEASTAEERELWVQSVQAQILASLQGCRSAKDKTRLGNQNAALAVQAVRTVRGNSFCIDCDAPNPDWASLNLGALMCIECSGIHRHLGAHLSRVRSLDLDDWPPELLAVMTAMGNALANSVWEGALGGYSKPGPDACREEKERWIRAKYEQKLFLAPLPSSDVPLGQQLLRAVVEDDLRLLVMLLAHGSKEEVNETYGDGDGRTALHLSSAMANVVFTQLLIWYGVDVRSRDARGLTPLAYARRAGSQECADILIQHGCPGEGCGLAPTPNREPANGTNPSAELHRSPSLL

Target | log2 fold change (saracatinib) | log2 fold change (sotrastaurin) | log2 fold change (alvocidib) | log2 fold change (Tubastatin A) | log2 fold change [1] | log2 fold change (defactinib) | log2 fold change (rucaparib) | log2 fold change [2] | log2 fold change (encorafenib) | log2 fold change [3] | log2 fold change [4] | log2 fold change (filanesib) | log2 fold change (zotarolimus) | log2 fold change (idasanutlin) | log2 fold change (alisertib) | log2 fold change [5] | log2 fold change (gefitinib) | log2 fold change [6] | log2 fold change (lapatinib) | log2 fold change (pictilisib)
ATL2 (UniProt Q8NHH9) | -0.032 | 0.05 | -0.05 | 0.047 | 0.005 | 0.008 | 0.019 | 0.035 | 0.005 | 0.008 | -0.006 | -0.03 | 0.026 | -0.052 | 0.008 | 0.148 | 0.016 | 0.034 | -0.039 | 0.003
ABCA3 (UniProt Q99758) | 0.009 | 0.121 | 0.047 | -0.05 | 0.065 | 0.108 | 0.11 | 0.011 | 0.192 | -0.039 | -0.044 | 0.062 | 0.03 | -0.021 |  | 0.147 |  |  | -0.084 | 0.01
ADAM15 (UniProt Q13444) | -0.241 | -0.034 | -0.091 | 0.065 | -0.211 | -0.04 |  | 0.073 |  | 0.056 | -0.159 | 0.065 | -0.206 | -0.083 |  | 0.078 | -0.029 |  | 0 | -0.045
BRD4 (UniProt O60885) | 0.047 | -0.149 | -0.044 | -0.156 | 0.065 | -0.051 | -0.073 | 0.204 | 0.01 | -0.002 |  | -0.068 | -0.253 | -0.001 | -0.064 | 0.078 | 0.152 | -0.003 | -0.039 | 0.161
ADAMTS5 (UniProt Q9UNA0) | -0.107 | -0.004 | 0.007 | 0.222 | -0.13 | -0.021 | -0.04 | -0.048 | -0.136 | 0.028 | 0.295 | -0.051 | -0.063 | -0.06 | 0.019 |  | 0.012 | 0.092 |  | 0.198
AP2M1 (UniProt C9JTK4) | -0.109 | 0.055 | 0.203 | -0.045 |  | -0.053 | 0.07 | -0.019 | -0.048 | 0.193 | 0.016 | 0.132 | -0.203 | 0.224 | -0.177 |  | 0.005 | 0.123 |  | 
AFDN isoform 1 (UniProt P55196) | -0.192 | -0.047 | -0.182 |  | -0.025 | 0.021 | 0.009 | -0.175 | 0.018 | -0.302 | -0.151 | 0.024 | -0.01 | 0.019 | 0.127 |  |  | 0.074 |  | -0.144
AP4S1 (UniProt Q9Y587) | -0.08 | -0.117 | -0.099 |  | -0.05 | 0.059 | 0.039 | -0.072 | 0.073 | 0.008 | -0.039 | 0.029 | 0.126 | -0.061 | -0.098 | -0.002 | -0.083 | 0.036 | -0.047 | 
ANK2 (UniProt Q01484) | 0.24 | 0.05 | -0.013 | -0.122 | 0.05 | -0.057 | -0.019 | -0.095 | -0.106 | -0.041 | -0.054 | -0.052 | -0.05 | 0.083 | -0.076 | -0.04 | -0.062 | 0.048 | -0.013 | 0.532 (active)
ATF7 isoform 6 (UniProt P17544) | 0.477 (active) | -0.105 | 0.026 | -0.088 | -0.096 | 0.063 |  | 0.034 |  | -0.037 | 0.04 | 0.417 | 0.03 | 0.084 | -0.007 | -0.004 | 0.09 | 0.09 | 0.121 | 
AASDH (UniProt Q4L235) | 0.011 | -0.067 | -0.035 | 0.16 | -0.014 | -0.091 |  | -0.036 |  | -0.004 | -0.13 | -0.01 | -0.221 |  | -0.141 | 0.041 | -0.143 | 0.207 | 0.063 | 0.093
ALDH2 isoform 2 (UniProt P05091) |  | 0.161 |  | 0.005 |  | 0.06 | -0.255 |  | 0.097 | -0.003 |  | 0.013 |  | 0 |  | 0.166 |  |  | -0.266 | -0.035
ALG14 (UniProt Q96F25) | 0.049 |  | -0.14 | -0.027 | -0.001 | 0.091 | -0.173 | -0.022 | 0.028 | -0.002 | -0.2 |  | -0.109 | -0.091 | 0.112 | -0.19 | 0.074 | 0.077 | 0.168 | -0.467
ABCA4 (UniProt P78363) |  | -0.249 | 0.277 | 0.246 | -0.152 |  | 0.006 |  | 0.006 |  | 0.394 | 0.076 | 0.031 | -0.02 | -0.071 |  | 0.014 | -0.007 |  | 0.135
BRMS1 (UniProt Q9HCU9) | -0.185 |  |  | 0.001 |  |  | -0.017 | 0.007 | 0.106 |  |  |  |  | 0.066 | -0.074 |  |  | 0.007 |  | 0.042
ADPRH (UniProt P54922) |  | -0.067 |  | 0.213 | -0.011 | -0.076 |  |  |  | 0.028 | 0.098 | -0.088 |  |  | -0.099 | 0.135 | 0.013 | -0.033 | 0.05 | -0.107
AGAP3 isoform 4 (UniProt Q96P47) |  | -0.233 | -0.011 | 0.166 | -0.033 |  | 0.178 |  | -0.104 |  | -0.051 | 0.24 | -0.02 | 0.12 | -0.073 | 0.079 | 0.28 | -0.1 | 0.038 | 
ARFIP1 isoform 2 (UniProt P53367) | 0.026 | -0.041 |  |  | -0.268 |  |  | 0.279 |  |  | -0.225 | -0.082 |  |  | -0.17 | -0.013 | -0.067 | -0.068 | 0.05 | -0.154
ACTBL2 (UniProt Q562R1) | -0.054 | 0.179 |  |  | 0.158 | 0.432 | -0.711 | 0.035 | 0.239 | 0.15 |  | 0.171 |  | 0.533 | 0.521 | -0.085 | 0.348 | -0.105 | -0.079 | -0.541
